E coli growth-1: blocks Escherichia coli growth | OD600 absorbance (concentration not given with the values) | OD600, 23 h; stronger effect = lower value | 330,000 tested, 0.21% active | AID 1053175;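 active = OD600 absorbance below the run mean of sample wells minus 3.6 SD, in any replicate, cut at about 0.56 in these data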
phage Ecoli inh: E. coli growth loss with phage present; inhibition, % at 11.9 µM; AID 651602; growth absorbance; 360,000 tested, 0.26% active; in the data active = inhibition above about 11%
E coli growth-2: reduces bacterial viability in AddAB counter-screen | E. coli V3065 growth, OD600 absorbance, 18 h | inhibition, % at 11.9 µM | 330,000 tested, 0.27% active | AID 449728;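 active = inhibition above the campaign's mean inhibition across all tested compounds plus 3 SD, cut at about 9.9% in these data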;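 also: uninfected addAB+ strain grown without phage in ampicillin broth; 0% = DMSO wells and 100% = ciprofloxacin 0.95 µg/ml wells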
Tat export inh: inhibitors of E. coli Tat protein transport. inhibition, % at 10 µM. E. coli MC4100 TorA-mCherry Tat export, fluorescence. 340,000 tested, 0.036% active. AID 488895;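 active = mean replicate inhibition at least 50% and at least half of replicates individually reaching 50%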;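 also: exported cargo escapes ClpAP degradation while cytoplasmic cargo is degraded and loses fluorescence; 0% = median of neutral control wells and 100% = median of NaSCN control wells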
AddAB inh: less growth of phage-infected E. coli with AddAB; AID 435030; inhibition, % at 11.9 µM; 330,000 tested, 0.29% active; E. coli expressing H. pylori AddAB, absorbance growth; in the data active = inhibition above about 12%;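 also: 0% = vehicle wells of infected cells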
RecBCD conf: growth loss of phage-infected V66 E. coli, RecBCD confirmation screen; 890 tested, 45% active; E. coli V66 + T4 2- phage, growth OD; AID 651982; shares compounds with phage Ecoli inh; inhibition, % at 11.9 µM;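 active = mean inhibition over triplicates exceeding the hit threshold derived in the original primary screen, cut at about 11% in these data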
Ecoli viability: bacterial viability inhibition counter-screen for RecBCD; shares compounds with phage Ecoli inh; E. coli viability, absorbance (OD) growth; inhibition, % at 11.9 µM; 890 tested, 29% active; AID 651983; in the data active = inhibition above about 20%;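 also: E. coli strain V66 grown with compound alone and no phage infection; 0% = bacteria with DMSO vehicle only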
AddAB phage OD: growth loss of phage-infected AddAB E. coli, RecBCD counter-screen; shares compounds with phage Ecoli inh; inhibition, % at 11.9 µM; 890 tested, 45% active; E. coli expressing H. pylori AddAB + T4 phage, OD growth; gene 2 mutant T4, recBCD-deleted host;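 active = mean inhibition above the solvent-only control wells' mean plus 3 SD, cut at about 22% in these data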;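 also: higher means less bacterial growth from phage killing when AddAB is blocked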
An asterisk follows results filed as active; i = inactive; . = no result given. Most compounds without a hit are left out; they make up all but 0.5% or so of the library.

SMILES	E coli growth-1	phage Ecoli inh	E coli growth-2	Tat export inh	AddAB inh	RecBCD conf	Ecoli viability	AddAB phage OD
O=C(Nc1ccc(F)cc1)Nc1csc2ccccc12	0.576	12.6*	3.0	.	6.7	3.2	5.4	-1.6
CC(C)N=c1scc(-c2cccs2)n1/N=C/c1ccc(O)c(O)c1O	.	16.1*	7.4	-8.7	10.2	-0.8	-1.4	2.1
COc1ccc(C2C=CCN(S(=O)(=O)c3ccc(C)cc3)C(C)C(=O)N2Cc2ccc(F)cc2)cc1 (stereo not drawn)	0.727	.	.	.	.	.	.	.
COc1ccc(C(=O)COc2ncnc3cc(Cl)ccc23)cc1	0.698	97.8*	2.2	9.5	1.0	-4.6	-4.8	0.4
CCCCOc1cccc(C=NNC(=O)c2csc(C)c2C)c1	0.732	.	.	.	.	.	.	.
CCNS(=O)(=O)c1ccc(NC(=O)Cn2nc(C(F)(F)F)cc2C)cc1	0.685	12.0*	10.5*	-10.1	11.2	4.5	5.5	7.4
COC(=O)C(Cc1ccccc1)NC(=O)Nc1ccc(S(N)(=O)=O)cc1 (stereo not drawn)	0.713	.	.	.	.	.	.	.
Cc1[nH]nc(C(F)(F)F)c1N=NN1CCOCC1	.	99.6*	.	82.9*	.	99.2*	103.0*	100.3*
O=C(NN=Cc1ccc(-c2ccccc2C(=O)O)o1)c1cccs1	0.737	.	.	.	.	.	.	.
O=c1ccc2cc3c([nH]c4ccc(Br)cc43)oc-2c1O	0.704	14.0*	8.5	3.5	8.3	6.1	8.1	16.7
CC(C)C(NC(=O)c1ccccc1)C(=O)NN=Cc1ccco1 (stereo not drawn)	0.688	.	.	.	.	.	.	.
COc1ccc(N2C(=O)N3C4c5ccccc5OCC4C(c4ccccc4)[C@@]3(C)C2=O)cc1 (stereo partly drawn)	0.679	.	.	.	.	.	.	.
C[n+]1c(-c2ccc(C=NNC(=O)c3ccc(C(=O)NN=Cc4ccc(-c5cn6ccccc6[n+]5C)cc4)cc3)cc2)cn2ccccc21	.	57.3*	.	50.4*	.	77.8*	75.6*	80.5*
Cc1onc(-c2ccccc2)c1C(=O)NN=Cc1cc(Cl)cc(Cl)c1O	.	11.2*	.	.	.	-1.1	0.7	1.8
Nc1nc(=S)c2ncn(C3OC(CO)CC3O)c2[nH]1 (stereo not drawn)	.	11.5*	.	-2.8	.	11.9*	11.1	37.8*
COc1cc(N(C)C)ccc1C=c1c2ccccc2n2c1cc(-c1ccccc1)[n+]2C	.	27.6*	.	i	.	32.3*	36.1*	97.2*
Cc1cn(C2CCC(CO)O2)c(=O)[nH]c1=O (stereo not drawn)	0.562	24.1*	.	-1.5	.	20.4*	11.9	60.2*
Fc1ccc(CN2CCCN(Cc3nc(-c4ccc5c(c4)OCO5)no3)CC2)cc1	0.656	4.3	-0.1	-1.6	2.6	.	.	.
O=C(N/N=C/c1ccc(O)cc1O)c1ccc(NC(=O)C2CCCCC2)cc1	.	23.5*	29.3*	-15.1	23.5*	14.0*	18.5	18.0
FC(F)(F)Sc1ccc(NC(=S)NCc2ccccc2)cc1	0.604	12.9*	10.1*	-13.5	10.6	6.9	8.0	13.3
CC(NC(=S)NC1CCCCC1)C(c1cccs1)N1CCOCC1 (stereo not drawn)	0.692	-2.0	1.4	3.3	3.2	.	.	.
CCN(CCOC(=O)Nc1ccc(Cl)cc1)C(=O)Nc1ccc(Cl)cc1	.	11.4*	.	.	.	4.5	5.2	1.4
O=C(NC1CC=CCC(CC(=O)N(CCO)Cc2ccccc2)C(=O)NC(Cc2c[nH]c3ccccc23)COC1=O)OCC1c2ccccc2-c2ccccc21 (stereo not drawn)	0.711	.	.	.	.	.	.	.
Cc1ccc(C=Nn2nnnc2N)o1	0.634	.	.	.	.	.	.	.
Cc1ccccc1CNC(=O)c1ccccc1C	0.68	0.8	1.7	-4.6	2.4	.	.	.
SMILES	E coli growth-1	phage Ecoli inh	E coli growth-2	Tat export inh	AddAB inh	RecBCD conf	Ecoli viability	AddAB phage OD
CC(=O)N1N=C(c2cccc(O)c2)CC1c1cccs1 (stereo not drawn)	0.659	11.2*	.	2.2	.	-6.4	-7.0	-0.7
CCN(CC)CC1CN(N=Cc2ccc([N+](=O)[O-])o2)C(=O)O1 (stereo not drawn)	0.0635*	38.9*	.	-8.9	.	41.1*	59.4*	101.6*
O=c1[nH]c(=O)n(C2OC(CO)C(O)C2O)cc1F (stereo not drawn)	.	.	.	40.5	.	.	.	.
C=CCOc1c(Br)cc(C=C2NC(=S)N(C(C)=O)C2=O)cc1OC	0.754	.	.	.	.	.	.	.
CCN(CC)S(=O)(=O)c1cccc(C(=O)N/N=C/c2ccc(O)c(O)c2O)c1	.	13.6*	9.6	5.2	13.6*	5.6	5.4	8.2
CC1CC1C(=O)Nc1nc(-c2ccc(Cl)s2)cs1 (stereo not drawn)	0.713	10.3	1.4	3.0	2.8	.	.	.
COC(=O)CC1C(C(=O)OC)ON2OC(C(=O)OC)C(C(=O)OC)C12 (stereo not drawn)	0.692	4.4	-1.6	0.8	0.2	.	.	.
CN1CCN(C(=O)N(c2ccccc2)c2ccccc2)CC1	0.698	98.4*	0.4	6.9	0.9	-2.7	-2.0	-0.8
CCC(NC(=O)Nc1nnc(C(F)(F)F)s1)(C(F)(F)F)C(F)(F)F	0.607	12.4*	9.3	-20.7	5.1	9.9	10.4	9.3
CCCCCCCCCC[n+]1cccc2c3ccccc3ccc21	0.134*	11.8*	.	-7.3	.	2.1	3.0	5.8
O=C(CN1C(=O)COc2ccccc21)Nc1ccccc1F	0.691	14.1*	1.5	21.6	-0.1	-2.7	-2.7	-2.7
CCOc1ccc2oc(C(=O)O)c(C)c2c1	0.712	2.3	1.6	-7.6	1.5	.	.	.
O=C(CCSc1nc2ccccc2s1)N/N=C/c1c(O)ccc2ccccc12	.	16.8*	12.1*	-6.5	8.2	6.8	10.1	17.7
Oc1c(C(Nc2cccc(C(F)(F)F)c2)c2cccnc2)ccc2cccnc12 (stereo not drawn)	0.694	12.3*	-1.7	-5.0	-0.2	2.8	3.6	8.9
O=C(CCC(=O)Nc1ccc(F)cc1)NN=Cc1c[nH]c2ccccc12	0.742	.	.	.	.	.	.	.
Cc1cccc(C)c1-n1c(C)cc(C=NNC(=O)CSc2ncccn2)c1C	0.702	.	.	.	.	.	.	.
